Assay outcomes from PubChem BioAssay.
SSB-PriA inh = inhibitors of Klebsiella pneumoniae PriA binding to SSB C-terminal tail, primary screen, biochemical, AlphaScreen; PriA–SSB C-terminal tail interaction (Klebsiella pneumoniae); AlphaScreen SSBct-PriA binding, biotinylated peptide; inhibition, % at 33 µM; actives 0.6% (n = 430,000); in the data active = inhibition mostly above about 37%, no sharp cut-off; inactive = mostly below about 20%;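 also: plate controls were negative control peptide for no effect and reference peptide for full effect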
MazF activator = activators of E. coli MazEF toxin-antitoxin RNase, primary screen, biochemical, fluorescence, uHTS; activation, % at 20 µM; Endoribonuclease toxin MazF (Escherichia coli (strain K12)), P0AE70; actives 0.32% (n = 350,000); AID 504720, 2011; FAM/BHQ RNA-DNA oligo cleavage fluorescence, 5 h; in the data active = activation above about 50%
Target sequence (P0AE70 whole entry, looked up): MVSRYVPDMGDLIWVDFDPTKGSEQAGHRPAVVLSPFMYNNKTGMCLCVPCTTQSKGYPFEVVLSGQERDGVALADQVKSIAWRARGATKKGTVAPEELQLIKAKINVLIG
BoNT-A LC inh2 = BoNT/A light chain protease inhibitors, primary screen, biochemical, flow cytometry, MLPCN library; Botulinum neurotoxin type A light chain protease (Clostridium botulinum A str. ATCC 3502); multiplex microsphere protease substrate cleavage; inhibition, % at 10 µM; actives 0.17% (n = 360,000); AID 588499, 2011; also: plate controls were buffer without enzyme for full effect and enzyme alone for no effect
BoNT F protease = BoNT/F light chain protease inhibitors, primary screen, biochemical, flow cytometry, MLPCN library | actives 0.22% (n = 360,000) | Multiplex microsphere protease cleavage assay | inhibition, % at 10 µM | Botulinum neurotoxin type F light chain protease (Clostridium botulinum); in the data active = inhibition above about 35%, passing the limit was not always enough; inconclusive = no clear call, values can overlap the other calls; also: plate controls were buffer without enzyme for full effect and enzyme alone for no effect
Bead autofluor = compound fluorescence in toxin protease inhibitor counterscreen; AID 624483; fluorescence intensity (concentration not given with the values); actives 3.1% (n = 360,000); compound autofluorescence counterscreen, microsphere flow cytometry; stronger effect = higher value; in the data active = fluorescence intensity above about 16000; inconclusive = no clear call, values can overlap the other calls
Anthrax LF inh2 = Bacillus anthracis LF protease inhibitors, primary screen, biochemical, multiplex microsphere, MLPCN library; multiplex microsphere protease cleavage assay; actives 0.12% (n = 360,000); inhibition, % at 10 µM; also: plate controls were buffer without enzyme for full effect and enzyme alone for no effect
An asterisk follows results filed as active; ! = not active in a repeat. Most compounds without a hit are left out; they make up all but 3.3% or so of the library. Rule as the data show it, unless noted: active = inhibition above about 30%; inconclusive = no clear call, values can overlap the other calls; inactive = below that.

For CSc1ccc(C2Nc3ccccc3-c3cc(C)nn32)cc1 (configuration not stated) the results were SSB-PriA inh -55, MazF activator -8, BoNT-A LC inh2 3, BoNT F protease 4, Bead autofluor 21584* and Anthrax LF inh2 -2.
For C=CCONC(CCC)=C1C(=O)C(C(=O)OC)C(C)(C)CC1=NC (configuration not stated) the results were SSB-PriA inh -3.
`COc1ccc(C)cc1S(=O)(=O)N1CCCN(S(=O)(=O)c2cnn(C)c2)CC1` gave SSB-PriA inh 2.
`CCS(=O)(=O)C1CN(C(=O)C2CCCO2)C1` (configuration not stated) gave SSB-PriA inh 6.
Oc1c(Cl)cc(Cl)c2cccnc12 was read as SSB-PriA inh 83*!, MazF activator 1, BoNT-A LC inh2 0, BoNT F protease -6, Bead autofluor 2092 and Anthrax LF inh2 2.
Screening CSc1ccccc1C(=O)NC1CCCCC1 returned SSB-PriA inh 2, MazF activator 0, BoNT-A LC inh2 2, BoNT F protease 1, Bead autofluor 22309* and Anthrax LF inh2 -5.
O=C(CSc1nnc(-c2ccccc2)o1)NCC1CCCO1 (configuration not stated) was read as SSB-PriA inh -25.
CCN(CC)CCNC(=O)NC1CCCCC1 was read as SSB-PriA inh -2, MazF activator 6, BoNT-A LC inh2 inconclusive, BoNT F protease -4, Bead autofluor 22854* and Anthrax LF inh2 0.
`O=C(COc1ccccc1F)NC[C@@](O)(c1ccccc1)C1CC1` gave SSB-PriA inh -5.
Screening O=C(Nc1cccc(Cl)c1)Nc1nc(C(=O)N2CCN(C(=O)c3ccco3)CC2)cs1 returned SSB-PriA inh -5.
For Cc1ccc(CNCC(O)(c2ccc(F)cc2)c2ccc(F)cc2)cc1 the results were SSB-PriA inh -26, MazF activator -2, BoNT-A LC inh2 inconclusive, BoNT F protease -13, Bead autofluor 22638* and Anthrax LF inh2 -8.
Screening O=C(c1ccc(Cn2cc([N+](=O)[O-])cn2)o1)N1N=C(C(F)F)CC1(O)C(F)F (configuration not stated) returned SSB-PriA inh -4, MazF activator -1, BoNT-A LC inh2 4, BoNT F protease 4, Bead autofluor 22404* and Anthrax LF inh2 0.
`N#Cc1c(N)c(C(=O)c2ccccc2)n2c1CCC2` gave SSB-PriA inh -1, MazF activator 9, BoNT-A LC inh2 -3, BoNT F protease -5, Bead autofluor 23949* and Anthrax LF inh2 -1.
Screening CCOC(=O)c1[nH]c(C)c(C(=O)C(C)C)c1C returned SSB-PriA inh -12, MazF activator 5, BoNT-A LC inh2 -2, BoNT F protease -2, Bead autofluor 16910* and Anthrax LF inh2 -2.
Screening Cc1cccnc1Nc1nc(-c2ccccc2)cs1 returned SSB-PriA inh -5, MazF activator 2, BoNT-A LC inh2 2, BoNT F protease -18, Bead autofluor 3981 and Anthrax LF inh2 7.
`CC1(C)NC(=O)N(CCCOc2ccccc2Br)C1=O` gave SSB-PriA inh -8, MazF activator -30, BoNT-A LC inh2 1, BoNT F protease 4, Bead autofluor 16174* and Anthrax LF inh2 0.
Screening Cc1nn(C(=O)c2cccnc2)c(C)c1C returned SSB-PriA inh -7, MazF activator -6, BoNT-A LC inh2 0, BoNT F protease 0, Bead autofluor 20525* and Anthrax LF inh2 -2.
For O=C(NCCNC(=O)c1ccc(F)c(F)c1)c1ccc(NC(=O)c2ccc(F)cc2)cc1 the results were SSB-PriA inh -14.
Screening CC(C)NC(=O)c1cc(-n2cnnc2)ccc1Cl returned SSB-PriA inh 4, MazF activator 1, BoNT-A LC inh2 2, BoNT F protease 6, Bead autofluor 20045* and Anthrax LF inh2 1.
COCC(=O)NCC[C@H](O)c1cccc2ccccc12 was read as SSB-PriA inh -12.
`Cc1cc(Oc2ccc(=O)n(C)n2)nc(Oc2ccc(=O)[nH]n2)n1` gave SSB-PriA inh -18, MazF activator 2, BoNT-A LC inh2 0, BoNT F protease -5, Bead autofluor 2915 and Anthrax LF inh2 3.
Screening CC(=O)Nc1ccc(NC(=O)CSCCc2ccccn2)cc1 returned SSB-PriA inh -6, MazF activator -1, BoNT-A LC inh2 2, BoNT F protease 3, Bead autofluor 19811* and Anthrax LF inh2 0.
For CC(C)(C)NC(=O)C(=O)Nc1nc(-c2ccccn2)cs1 the results were SSB-PriA inh 101*.
CCc1ccc(-c2nc(CN3CCCC(C(=O)NCCc4ccc(OC)c(OC)c4)C3)c(C)o2)cc1 (configuration not stated) was read as SSB-PriA inh 7, MazF activator -7, BoNT-A LC inh2 inconclusive, BoNT F protease 2, Bead autofluor 21829* and Anthrax LF inh2 -6.
Screening O=C(CC1CCCC1)Nc1cc(N2CCN(Cc3ccccc3)CC2)ncn1 returned SSB-PriA inh 3.
For Cc1ccc(C(=O)Nc2sc3c(c2C(=O)NCc2ccco2)CCCC3)cc1 the results were SSB-PriA inh -30, MazF activator -7, BoNT-A LC inh2 -1, BoNT F protease -34, Bead autofluor 4637 and Anthrax LF inh2 -7.
C=CCn1c(SCC(=O)Nc2ccccc2CC)nnc1-c1ccncc1 was read as SSB-PriA inh 6, MazF activator 8, BoNT-A LC inh2 1, BoNT F protease 0, Bead autofluor 23141* and Anthrax LF inh2 -6.
`CCn1c(O)c(C=NNC(=O)c2ccccc2)c(=O)[nH]c1=S` gave SSB-PriA inh -2.
